The record followed here is ChEMBL document CHEMBL3988442, “University of Dundee, Small-Polar-MMV Screening Library” (2021).

The subject of the assay is Leishmania donovani. The experiment in a line: Leishmania intramacrophage assay. The format is functional, organism-based. Set-up: scale not given: in the data most compounds retested in dose-response had high values.

About 1,000 (1.4%) of roughly 69,000 compounds showed an effect of 50% or more. The full list was thinned out, with strong results kept by preference.

With `Cc1nc(=O)c2ccccc2n1C1=CCN(CC(=O)N2CCCC2)CC1`, where the note is “30.3 µM, […]”, the “Percent Effect” value is given as 66.01%.
On the same count and under the same terms, in the case of `Cc1nc(=O)c2ccccc2n1C1=CCN(CC(=O)NC(C)C)CC1` it was 64.5%; in that of `Cc1nnc2n1CCN(CC(=O)NC(C)c1cccc3ccccc13)C2` (stereo not given), -27.74%.
Consider `Cc1nc2ccccc2c(=O)n1CCC(=O)N1CCCC1`, for which, where the note is “30 µM”, the “Percent Effect” value is reported as 19.05%.
Take `COCCNC(=O)CN1CC=C(n2c(C)nc(=O)c3ccccc32)CC1`: the “Percent Effect” value (30.3 µM, […]) is given as 40.79%.
For `CSCCNC(=O)c1ccc(OC2CCN(CC(C)(C)C)CC2)c(Cl)c1`, for the setting “30 µM, 30.03 µM”, the “Percent Effect” value was found to be 17.7%.
As for `COCc1n[nH]c2c1CN(Cc1ccccn1)C2.O=C(O)C(F)(F)F`, the “Percent Effect” value (30.3 µM, […]) is 2.635%.
Consider `Cc1nc(CN2CC[C@H]3[C@@H]2CCC(=O)N3c2cnn(C)c2)cs1.O=C(O)C(F)(F)F`, for which the “Percent Effect” value (30.3 µM, […]) was 2.736%.
Regarding `CC(C)(C)C(=O)N1CCN(C(=O)Nc2cnn(CC(F)F)c2)CC1`, the “Percent Effect” value (30.3 µM, […]) was determined as 4.989%.
On the same count and under the same terms, for `O=C(c1cccnc1)N1CCCC(c2ncncc2-c2ccncc2)C1` (stereo not given) the value was 1.341%; for `COCCO[C@H]1CCN(C(=O)c2ccsc2)[C@H]1Cc1ccncc1`, 26.31%; for `CCO[C@@H]1CCN(C(=O)c2cnc(C)cn2)[C@@H]1Cc1cnn(C)c1`, 53.66%.
Take `CCO[C@@H]1CCN(C(=O)N(C)C)[C@@H]1Cc1cnn(C)c1`: the “Percent Effect” value (30.3 µM, […]) came out at 27.5%.
Regarding `CCO[C@@H]1CCN(C(=O)c2cscn2)[C@@H]1Cc1cnn(C)c1`, the “Percent Effect” value (30 µM, 30.03 µM) is on record as -2.934%.
As for `COCCO[C@H]1CCN(C(=O)c2ccc[nH]2)[C@H]1Cc1ccncc1`, where the note is “30 µM, 30.03 µM”, the “Percent Effect” value turned out to be 17.48%.
`COCCO[C@H]1CCN(C(=O)c2cnccn2)[C@H]1Cc1ccncc1`: the “Percent Effect” value (30.3 µM, […]) is given as 54.37%.
Still for that read-out and setting: for `CN(C)S(=O)(=O)N1CC[C@]2(C[C@@H](Oc3cccnc3)CO2)C1.O=C(O)C(F)(F)F` the value was 7.751%; for `Cc1ccc(N2CCCc3sc(C(=O)NCc4ccc(C)o4)nc32)nn1`, 18.34%; for `O=C1OCCN1CCNCC1(O)CCCN(CCC2CCCCC2)C1=O` (stereo not given), 27.13%.
Regarding `O=C1N(CCCc2ccccc2)CCCC1(O)CNCC1CCCCC1` (stereo not given), the “Percent Effect” value (30.3 µM, […]) came to 36.42%.
Still for that read-out and setting: for `COCCNCC1(O)CCCN(Cc2ccc(F)c(F)c2)C1=O` (stereo not given) the value was 36.88%; for `O=C1N(Cc2ccc(F)c(F)c2)CCCC1(O)CNCC1CCCCC1` (stereo not given), 62.26%; for `C=C(C)CNCC1(O)CCCN(Cc2ccc(F)c(F)c2)C1=O` (stereo not given), 36.85%.
As for `O=C1N(CCCc2ccccc2)CCCC1(O)CNCc1ccccc1` (stereo not given), the “Percent Effect” value (30 µM, 30.03 µM) came out at 54.86%.
Take `O=C1N(CCc2ccccc2)CCCC1(O)CNCc1ccc(F)cc1` (stereo not given): the “Percent Effect” value (30.3 µM, […]) is recorded as 14.91%.
As for `O=C1NCCN1CCNCC1(O)CCCN(CCC2CCCCC2)C1=O` (stereo not given), the “Percent Effect” value (30.3 µM, […]) was 17.71%.
Take `O=C1N(CCC2CCCCC2)CCCC1(O)CNCCc1ccccc1` (stereo not given): the “Percent Effect” value (30.3 µM, […]) is given as 74.42%.
As to `Cc1nsc(N2CCc3sccc3C2)n1`, the “Percent Effect” value (30.3 µM, […]) was found to be 14.81%.
`Cc1cnn(CCCNC(=O)N2CCCCC(N3CCCC3)C2)c1` (stereo not given): the “Percent Effect” value (30 µM, 30.03 µM) is 26.48%.
`Clc1cccc(OCCCN2CCOC(Cn3cncn3)C2)c1` (stereo not given): for the setting “30 µM”, the “Percent Effect” value was determined as 18.78%.
Turning to `CCCn1cc(CN2CCCC2c2nccc(CN(C)C)n2)cn1` (stereo not given), where the note is “30.3 µM, […]”, the “Percent Effect” value is -4.658%.
The same measure, in the same setting: in the case of `O=C(c1cc(C2CCCCN2C(=O)C2CCC2)n[nH]1)N1CCOCC1` (stereo not given) it was -8.909%; in that of `NC(=O)c1ccc(NC(=O)c2ccncc2Cl)cn1`, 4.641%; in that of `CCc1cnccc1C(=O)Nc1ccc(C(N)=O)nc1`, -9.48%.
Consider `NC(=O)c1ccc(NC(=O)c2ccncc2F)cn1`, for which the “Percent Effect” value (30.3 µM, […]) came out at 52.29%.
Same read-out and setting: for `COCC(=O)N1CCCCC1c1nc(C)c2c(n1)N(C1CC1)C(=O)CC2` (stereo not given) the value was 6.342%; for `c1csc(-c2cc(CN3CCN(c4nccs4)CC3)no2)c1`, 21.99%; for `Cc1cc(=O)[nH]cc1C(=O)N1CCN(C)c2ccccc2C1`, 57.95%.
Same read-out and setting: in the case of `Cc1cc(=O)[nH]cc1C(=O)N1Cc2ccccc2N(C)CC1C` (stereo not given) it was -24.09%.
On the same count and under the same terms, in the case of `Cc1cc(=O)c(C(=O)N2CCN(C)c3ccccc3C2)c[nH]1` it was -29.42%; in that of `COCc1nnc(NC(=O)CN2C(=O)c3ccccc3NC2C(C)C)s1` (stereo not given), 33.02%; in that of `NC(=O)CCCNC(=O)Cc1cccc(I)c1`, 7.14%.
`O=C(NC1CC1)NC(c1ccc(F)cc1)C1CC1` (stereo not given): the “Percent Effect” value (30.3 µM, […]) was determined as 4.479%.
Same read-out and setting: for `N#Cc1cccc(N2CCCC3(CN(C(=O)c4ccc[nH]4)CCO3)C2)c1` (stereo not given) the value was 1.97%; for `CCC1=N[C@@]2(CC[C@@H]3CN(Cc4ccccc4C)C[C@@H]32)C(=O)N1C.O=C(O)C(F)(F)F`, 57.66%.
Regarding `CCC1=N[C@@]2(CC[C@@H]3CN(Cc4ccc(C)cc4)C[C@@H]32)C(=O)N1C.O=C(O)C(F)(F)F`, the “Percent Effect” value (30.3 µM, […]) is listed as 15.86%.
On the same count and under the same terms, for `CCC1=N[C@@]2(CC[C@@H]3CN(Cc4ccccc4C)C[C@@H]32)C(=O)N1.O=C(O)C(F)(F)F` the value was 9.963%; for `CCc1ccc(C2COCCN2C(=O)Nc2ccc(C(N)=O)c(Cl)c2)o1` (stereo not given), -7.006%.
On the same count and under the same terms, in the case of `CC1=C(C(=O)N2CCCC(Cn3cc(CO)nn3)C2)OCCO1` (stereo not given) it was -4.102%; in that of `Cc1ccccc1-n1cnc(Cl)c1CO`, 0.1894%.
